Growth data for 33 compounds are collected here from PubChem BioAssay (NCI).

Holding throughout (test): NCI-60 one-dose screen, 48 h (100 = growth as untreated, 0 = no growth, -100 = all killed)
Conditions in all cases: 10 µM unless noted

In assay [1] the test system is T-47D breast.
Assay [2] deals with BT-549 breast.
For assay [3], the system named is MDA-MB-435 melanoma.
Assay [4] concerns SW-620 colon.
Assay [5] has as its system MCF7 breast.
Assay [6] relates to HCT-116 colon.
Assay [7] concerns KM12 colon.
Assay [8] relates to HCC-2998 colon.

About 83,000 compounds went through this panel and 20% of them were active in at least one assay; those are over-represented in the sample as a whole.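 Treatment: one concentration, 48 hours, 96-well format. Scoring: percent growth, with anything below 10 considered active.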 A number with no mark means an inactive call. Active and inactive are the calls of the source.

As to `COc1ccc(C(=S)N2CCN(c3cccc(Cl)c3)CC2)cc1`, the growth in assay [1] was 89.9%; in assay [2] it was 90.8%; in assay [3], 106%; in assay [4], 101%; in assay [5], 111%; in assay [6], 89.2%. In assay [7], the growth was 104%.
For `OC(COc1cccc2ccccc12)CN1CCN(c2ccccc2Cl)CC1` (stereo unspecified), the growth in assay [1] was 74.5%; in assay [2], 106%; in assay [3], 100%; in assay [4], 88.5%; in assay [5], 105%; in assay [6], 71.4%. Besides, the growth in assay [7] was 99.7%.
Regarding `COc1cc(-c2nc(C(=O)NCC(=O)NO)nn2-c2ccc(Cl)cc2)cc(OC)c1OC`, the growth in assay [1] is 88.2%; in assay [2], 105%; in assay [3], 100%; in assay [4], 97.1%; in assay [5] it was 92.2%; in assay [6], 101%. Besides, the growth in assay [7] is 95.9%.
Regarding `Cc1cc(C)nc(SC2=C(Nc3cccc(Cl)c3)C(=O)N(Cc3ccccc3)C2=O)n1`, the growth in assay [1] was 22.2% [30 µM]; in assay [2], 65.5% [30 µM]; in assay [3], 61.4% [30 µM]; in assay [4], 72% [30 µM]; in assay [5] it was 49.8% [30 µM]; in assay [6] it was 43.5% [30 µM]. Moreover, the growth in assay [7] was 83.7% [30 µM].
In the case of `Cc1cc(C)nc(SC2=C(Nc3ccc(C)c(Cl)c3)C(=O)N(Cc3ccccc3)C2=O)n1`, the growth in assay [1] was 26% [30 µM]; in assay [2], 51.6% [30 µM]; in assay [3] it was 51.5% [30 µM]; in assay [4], 70.9% [30 µM]; in assay [5], 39.6% [30 µM]; in assay [6], 42.9% [30 µM]. For the same compound, the growth in assay [7] is 66.2% [30 µM].
Take `Cc1ccc(O)c(N2C(=NCc3ccco3)NS(=O)(=O)c3cnccc32)c1`: the growth in assay [1] was 110%; in assay [2] it was 101%; in assay [3], 91.8%; in assay [4] it was 111%; in assay [5] it was 101%; in assay [6], 99%. Moreover, the growth in assay [7] is 112%.
For `NC(=NCCCOc1ccc(Cl)cc1)Nc1ccc(C(F)(F)F)cc1`, the growth in assay [1] was 2.82% (active); in assay [2], 73.2%; in assay [3] it was 8.95% (active); in assay [4], 14.5%; in assay [5] it was 9.17% (active); in assay [6], 8.24% (active). The growth in assay [7] is 25.2%.
As for `CCCc1cc(=O)n2c(C(=O)Nc3ccc(F)cc3)c(C(=O)Nc3ccc(F)cc3)sc2n1`, the growth in assay [1] was 97.1% [30 µM]; in assay [2], 78.4% [30 µM]; in assay [3] it was 83% [30 µM]; in assay [4] it was 82.9% [30 µM]; in assay [5], 62.6% [30 µM]; in assay [6], 38.1% [30 µM]. For the same compound, in assay [7], the growth was 84.9% [30 µM].
Take `O=C(Nc1ccccc1Cl)c1ccc(NC2=C(Cl)C(=O)N(C3CCCCC3)C2=O)cc1`: the growth in assay [1] is 38.7% [30 µM]; in assay [2], 60.5% [30 µM]; in assay [3], 49.6% [30 µM]; in assay [4] it was 56.7% [30 µM]; in assay [5], 34.7% [30 µM]; in assay [6], 111% [30 µM]. For the same compound, the growth in assay [7] is 64.9% [30 µM].
Consider `NC(=NCCCOc1ccc(Cl)cc1)Nc1ccc(Cl)cc1`, for which the growth in assay [1] is 8.01% (active); in assay [2] it was 59.6%; in assay [3], 11.1%; in assay [4] it was 33.5%; in assay [5], 10.1%; in assay [6], 7.02% (active). Further, in assay [7], the growth is 41.3%.
In the case of `COc1ccc(-c2nc(SCC(=O)Nc3ccc(C(=O)/C=C/c4ccc(Cl)cc4)cc3)[nH]c(=O)c2C#N)cc1`, the growth was 61.8% in assay [1]; 84% in assay [2]; 41.9% in assay [3]; 102% in assay [4]; 41% in assay [5]; 2.43% (active) in assay [6]. Also, in assay [7], the growth was 102%.
`COc1ccc(C(=O)COc2ccc(/C=C3\COc4ccc(OC)cc4C3=O)cc2)cc1`: the growth in assay [1] was 84.9%; in assay [2], 77.6%; in assay [3] it was 77.1%; in assay [4] it was 80.2%; in assay [5], 34.2%; in assay [6] it was 64%. The growth in assay [7] was 68.4%.
Consider `c1ccc2[nH]c(-c3ccc(Nc4nc(N5CCCC5)nc5[nH]ncc45)cc3)nc2c1`, for which the growth in assay [1] is -52.6% (active); in assay [2], 59.7%; in assay [3] it was -76.6% (active); in assay [4] it was -64.1% (active); in assay [5], -21.5% (active); in assay [6] it was -71.8% (active). The growth in assay [7] is -32.6% (active).
In the case of `O=C1/C(=C/c2ccccc2O)N=C2SCCCN12`, the growth in assay [1] was 84.5%; in assay [2], 98%; in assay [3], 96.6%; in assay [4] it was 89.3%; in assay [5], 92.2%; in assay [6] it was 95.5%. Further, the growth in assay [7] was 90.2%.
With `CCOc1ccc(-n2nc(C(=O)Nc3ccccc3)nc2-c2cc(OC)c(OC)c(OC)c2)cc1`, the growth is 39.4% in assay [1]; 60.9% in assay [2]; 0.193% (active) in assay [3]; 36.2% in assay [4]; 37% in assay [5]; 21.2% in assay [6]. Further, the growth in assay [7] is 27.5%.
In the case of `O=C1/C(=C/c2ccc(OCCCOc3ccc(Cl)cc3)cc2)N=C2SCCCN12`, the growth in assay [1] is 50.5%; in assay [2] it was 72.1%; in assay [3], 93.2%; in assay [4] it was 102%; in assay [5], 69.5%; in assay [6], 45.8%. For the same compound, the growth in assay [7] was 70.8%.
Take `OCCN1CCN(c2nc(Nc3ccc(-c4nc5ccccc5[nH]4)cc3)c3cn[nH]c3n2)CC1`: the growth in assay [1] is -68.4% (active); in assay [2] it was -52.3% (active); in assay [3] it was -89.9% (active); in assay [4] it was -85.4% (active); in assay [5] it was -74.4% (active); in assay [6], -80.1% (active). Moreover, the growth in assay [7] is -73.1% (active).
Regarding `O=C1c2c(O)cc(O)cc2-c2c(-c3ccc(O)cc3)oc3cc(O)cc1c23`, the growth in assay [1] was 8.47% (active); in assay [2] it was 50.8%; in assay [3] it was 52.9%; in assay [4], 45.3%; in assay [5], 33.2%; in assay [6], 32.5%. Moreover, the growth in assay [7] was 58.3%.
As to `NC(=NCCCC1(c2ccccc2)CCCC1)Nc1ccc(Cl)cc1`, the growth is 3.02% (active) in assay [1]; 86.8% in assay [2]; 10.9% in assay [3]; -32.9% (active) in assay [4]; 12.4% in assay [5]; 0.509% (active) in assay [6]. Further, in assay [7], the growth is 15.2%.
Turning to `COc1ccc2nc(NC(=O)CSc3nnc4n3S(=O)(=O)c3ccccc3N4c3ccccc3)sc2c1`, the growth in assay [1] was 93.7%; in assay [2], 83.7%; in assay [3] it was 97.8%; in assay [4] it was 107%; in assay [5], 82.3%; in assay [6], 87.9%. Moreover, the growth in assay [7] is 97.4%.
`Fc1ccc2[nH]cc(SSc3c[nH]c4ccc(F)cc34)c2c1`: the growth is 27.5% in assay [1]; 39.6% in assay [2]; 46.2% in assay [3]; 91.2% in assay [4]; 32.2% in assay [5]; 25.3% in assay [6]. For the same compound, in assay [7], the growth is 24.3%.
As for `CC1=CC(C)(C)Nc2ccc(Cc3ccc4c(c3)C(C)=CC(C)(C)N4)cc21`, the growth in assay [1] is 76.2%; in assay [2] it was 80.1%; in assay [3] it was 120%; in assay [4] it was 130%; in assay [5], 84.2%; in assay [6] it was 83.5%. For the same compound, the growth in assay [7] is 105%.
For `O=C(O)COc1ccc(Cl)cc1C1CCCCC1`, the growth was 114% in assay [1]; 117% in assay [2]; 107% in assay [3]; 104% in assay [4]; 104% in assay [5]; 101% in assay [6]. Further, in assay [7], the growth was 103%.
As to `CCOc1nc(-c2ccccc2)cc2c(O)c(C(=O)O)[nH]c(=O)c12`, the growth is 97.9% in assay [1]; 108% in assay [2]; 109% in assay [3]; 114% in assay [4]; 103% in assay [5]; 105% in assay [6]. Moreover, the growth in assay [7] was 93.4%.
For `NC(=NC1C2CC3CC(C2)CC1C3)Nc1ccc(I)cc1` (stereo unspecified), the growth in assay [1] is 2.31% (active); in assay [2], 53.7%; in assay [3], 30.7%; in assay [4], 20.9%; in assay [5], 9.29% (active); in assay [6] it was 8.08% (active). Moreover, the growth in assay [7] is 45.9%.
`COC(=O)c1ccc2oc(NC(=O)c3ccc(Nc4ccc([N+](=O)[O-])cc4C)c([N+](=O)[O-])c3)nc2c1`: the growth in assay [1] is 96%; in assay [2] it was 110%; in assay [3], 100%; in assay [4], 103%; in assay [5], 97.6%; in assay [8], 101%. The growth in assay [7] is 103%.
Consider `COc1ccc2c(c1)C(=O)/C(=C/c1cccnc1)CC2`, for which the growth in assay [1] is 80.2%; in assay [2], 101%; in assay [3] it was 89.5%; in assay [4], 102%; in assay [5], 45.3%; in assay [6], 81.2%. For the same compound, the growth in assay [7] is 66.2%.
Regarding `CCCCC[C@H]1C/C=C2/C(=O)C=C[C@@H]2C/C=C\CCCC(=O)O1`, the growth in assay [1] is -2.9% (active); in assay [2], -11.2% (active); in assay [3] it was -26.7% (active); in assay [4], 0.0064% (active); in assay [5], 0.464% (active); in assay [6], -67.6% (active). Moreover, the growth in assay [7] is -83.6% (active).
Regarding `O=C1c2cc3c(cc2-c2c1c1cc(F)c(F)cc1c(=O)n2CCCn1ccnc1)OCO3`, the growth in assay [1] is 4.88% (active); in assay [2], 12.5%; in assay [3] it was 8.57% (active); in assay [4] it was 8.92% (active); in assay [5], -1.22% (active); in assay [8] it was 13.5%. For the same compound, the growth in assay [7] was 3.55% (active).
On to `C#Cc1cccc(NC(=O)c2ccccc2NC(=O)C=C)c1`, for which the growth is 76.6% [8.25 µM] in assay [1]; 102% [8.25 µM] in assay [2]; 103% [8.25 µM] in assay [3]; 109% [8.25 µM] in assay [4]; 82.4% [8.25 µM] in assay [5]; 104% [8.25 µM] in assay [8]. For the same compound, the growth in assay [7] is 97.8% [8.25 µM].
As to `CCCCn1cnc2c(Sc3c([N+](=O)[O-])ncn3C)nc(N)nc21`, the growth in assay [1] is 74.1%; in assay [2], 98.3%; in assay [3], 102%; in assay [4] it was 102%; in assay [5], 91%; in assay [8], 113%. For the same compound, the growth in assay [7] was 108%.
Regarding `COc1ccc(SC2c3ccc(C)cc3Oc3nc(N)c(C#N)c(N)c32)cc1` (stereo unspecified), the growth in assay [1] was -34.5% (active); in assay [2], -72.9% (active); in assay [3], -69.6% (active); in assay [4], -65.2% (active); in assay [5], -48.6% (active); in assay [8] it was -78.9% (active). The growth in assay [7] was 3.92% (active).
In the case of `CCC#CC[C@H](O)C/C=C1/C(=O)C=C[C@@H]1C/C=C\CCCC(=O)OC`, the growth is 5.68% (active) in assay [1]; -0.591% (active) in assay [2]; 1.89% (active) in assay [3]; -12.5% (active) in assay [4]; 15.1% in assay [5]; -49.7% (active) in assay [6]. Also, in assay [7], the growth was -49% (active).
